Assay results taken from the supplement of paper PMC3334620.
The full ranking holds about 33,000 sequences; the median of “E-score (-0.5 to 0.5)” is about -0.016, and the highest 2% start at about 0.32. The sample holds the highest values, similar sequences and a random draw of the others, so the mix is not that of the screen.

target: T1, Stp1 (UniProt B3LFK1); experiment: PBM E-score (8-mer binding enrichment) (E-score (-0.5 to 0.5)); higher = stronger / more preferred TF binding; details: protein concentration: 200 nM; construct: GST-full length
T1 sequence: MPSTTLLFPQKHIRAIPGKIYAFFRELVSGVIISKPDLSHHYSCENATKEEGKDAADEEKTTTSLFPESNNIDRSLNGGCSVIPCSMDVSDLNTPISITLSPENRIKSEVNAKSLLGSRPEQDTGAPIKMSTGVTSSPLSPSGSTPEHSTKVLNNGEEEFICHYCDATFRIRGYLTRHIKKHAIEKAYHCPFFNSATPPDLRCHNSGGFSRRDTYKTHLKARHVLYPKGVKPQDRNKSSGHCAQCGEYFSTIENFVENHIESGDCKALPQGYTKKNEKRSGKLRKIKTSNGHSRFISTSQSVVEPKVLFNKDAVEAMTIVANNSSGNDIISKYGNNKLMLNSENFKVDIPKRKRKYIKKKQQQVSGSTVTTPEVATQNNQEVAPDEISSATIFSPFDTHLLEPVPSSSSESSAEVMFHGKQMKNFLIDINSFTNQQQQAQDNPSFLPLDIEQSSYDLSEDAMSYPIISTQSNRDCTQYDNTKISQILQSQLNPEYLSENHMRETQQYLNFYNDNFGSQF
Experimental: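 Universal 'all 10-mer' protein binding microarrays (Agilent AMADID 015681) probed with GST-tagged S. cerevisiae TFs (full-length or DBD) made by in vitro transcription/translation (PURExpress), about 100-200 nM. Bound TF was detected with fluorescent anti-GST. Each ungapped 8-mer (which stands for itself and its reverse complement) is scored by the PBM enrichment score (E-score), a modified Wilcoxon-Mann-Whitney statistic from -0.5 to +0.5, computed with the Universal PBM Analysis Suite. Scale: above 0.35 generally sequence-specific binding.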

Sequence	PBM E-score
CTGCCAGC	-0.204
GCGGCGCA	0.463
AACCGCCA	-0.153
AATGCCGG	0.137
ATCGGCCG	0.15
TAATAGCA	-0.0461
ACCGCGTA	0.051
CGCACGGA	0.39
CTCTTACC	0.201
GTTGGCAA	0.0689
ACAAACGA	0.129
CCTCTCCC	-0.253
ATCAGGGA	-0.201
CGCTGGAG	-0.107
AGGCGAGA	-0.0565
GCATGAGA	0.151
CCGAGCCC	-0.29
AAACGGCA	0.467
AGTTGAGA	-0.0601
AAGCACCC	-0.224
GATACGGA	0.285
GATACGGC	0.463
AAATTAAG	-0.00684
CAGCGAAA	-0.0495
CCTAGCCA	-0.0258

Sequence	PBM E-score
CAAGAGTC	-0.177
GGCGGGCA	0.0418
AGGCGTCC	-0.0371
TACGTAAA	0.189
AACGGCCC	0.235
AGAGCTAT	-0.179
CGCGCCCA	0.213
CCGCCGTC	0.255
CCACACGA	-0.105
GAGCAGAA	-0.0386
TCCGCTCA	-0.102
AGGCCTTC	-0.188
ACGTGCCA	0.148
CCGGCGCG	0.298
AGGCCGCG	0.244
ATACGCCC	-0.157
AAGTCTGG	-0.218
AGTGCGGC	0.379
CGCCTCAG	0.289
AATCATTC	0.146
GTCGGCGA	-0.0125
ACCCAACT	-0.178
AGCATTAA	-0.0764
CCTACGGC	0.39
TATATATA	0.345

Sequence	PBM E-score
CATACTTC	-0.12
GATAGGGC	0.0849
ACCGCTCA	0.0634
CCTAACAG	0.121
AGCGGCGG	0.337
AGCATGCG	0.016
CCCGTTCA	-0.132
TATCGAGA	-0.0215
CCCGCGGC	0.411
CTATCTTA	0.0702
ACGGCAAC	0.455
AGACGCCC	0.0951
GCGCAAAA	0.227
AAGAACCA	-0.0227
AAGACGCC	0.321
TCGGCAGA	-0.0589
CAAGGCTC	0.0922
CGCCACAC	0.324
GGCCTCAC	-0.00507
CCCCGCAG	-0.0786
CGGCTCTC	0.334
CCCTTATA	-0.15
CGGCGTCC	0.376
ACGGCTCC	0.449
GCCTGGTA	-0.227

Sequence	PBM E-score
GGGCAATA	0.0993
CCCTTGCA	-0.163
GCGGCGTA	0.433
AGGCGATA	0.0637
CGGCAGCA	0.333
AACCGTAT	-0.0259
ACATACGG	0.261
GCCCTATA	0.206
ACGCACGG	0.419
AAACGGCG	0.481
CGCGATTC	0.118
AAGTGCCG	0.453
CGGCCTTA	0.293
AGACAAAG	0.00552
AGGGATTG	-0.0197
GGGCGAGA	-0.132
AAGGCGCA	0.316
AATATGCG	0.114
TACGGCAA	0.449
GAAGCTGC	-0.188
ACGCCGAG	0.0836
AAAGGAGG	-0.258
ATCGCGCC	0.394
CCCACACC	-0.0557
TGCGCGCA	0.133

Sequence	PBM E-score
AGCCGCCC	0.11
AGATCCTG	-0.32
AATCGTAC	0.12
AAGCTGGG	-0.164
CCGTATCC	0.316
GAGGTCAC	-0.123
AGTGAATG	0.0894
CTCGCCAA	0.0165
CGGGCACG	0.139
CGGCAAAG	0.264
GCTTCGCC	-0.0679
CGTGTGGC	0.353
AAGCGGCA	0.455
CGCGCCAC	0.286
ACGCGGCG	0.488
CCTGCTCC	0.0227
CTGGATAA	0.0621
GCAGCGGA	-0.0607
AGCACCGA	0.0493
CAAGCGGA	-0.0234
ACAGGTAG	-0.126
CAGTCTGG	-0.218
AGGTGCCA	-0.0228
AGTTGATG	-0.0271
GCGCCTTA	0.399

Sequence	PBM E-score
AACGCCAC	0.245
AGGCCTCC	-0.164
AGCGCAGA	-0.0529
CGAGGCAC	0.384
ACTTTACG	0.0861
AAGGCGAA	0.197
CGAGCCGC	0.385
CACGGCCG	0.338
AATAAGCC	0.0484
CTAACGGC	0.313
ATGGCGAA	0.139
ACTTAGAA	0.0195
CACAGTAA	0.209
ACGCGCGA	0.105
CGTCTTAG	0.0086
CGGCTTGA	0.0356
ATCATTCG	0.119
GTAGAGTA	0.0935
AACCTGTC	-0.17
ACAAGGCC	-0.026
CTTAAATC	0.0764
CCAAAGAA	0.068
GACGCGGC	0.466
CTGGGGGA	-0.35
CGACGGCA	0.299

Sequence	PBM E-score
ACGGCGAA	0.465
GCGGCGCC	0.484
ATGTGGCA	0.27
GATTAGGC	0.02
AATTCTGA	0.131
AGAGGGCG	0.307
ATACAGAC	-0.0347
AACGCCGA	0.292
CACCGTAC	0.121
GGCATCCC	-0.0465
AGCAAGGC	0.29
CTGTGCCC	0.242
AGTACTTG	0.142
GCGGCATA	0.435
GCGCCGCC	0.454
CCGCACGG	0.448
CCCCGTAA	-0.0389
CCCACGGC	0.417
ACATGCCC	-0.168
CGCGTGCA	0.0968
GGCGGCCC	0.0299
AGATGCCT	0.107
